# ATXN viability: reduces viability in counter-screen for ATXN expression inhibitors. actives 0.49% (n = 400,000). Potency, µM (series often up to 56.7 µM), actives largely listed as cytotoxic. AID 651635. S2 cells (HEK-293 line with an ATXN2-luciferase reporter) viability, CellTiter-Fluor protease fluorescence, 24 h; also: nearly all actives have a fitted effect of over 40% in size
# HT1080 IDH1KD tx: kills HT-1080 cells with IDH1 knockdown. HT-1080 IDH1 knockdown viability, ATP luminescence, 48 h. Potency, µM (titrated, usually from 46.1 µM), inactives show at the highest dose activity, negative = toxicity, most hits filed as cytotoxic. actives 2% (n = 360,000). AID 686971;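 also: 0% = DMSO wells and -100% = cell-free medium wells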
#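 HT-1080-IDH1KD cells (IDH1 knocked down), 750/well in RPMI with 5% FBS, treated with compound 48 h at 37 degrees C. Viability by CellTiter-Glo luminescence, normalised to DMSO and no-cell wells; concentration-response curves classed.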
# HepG2 tox: counter-screen for TGF-b inhibitors: cytotoxicity in HepG2 cells; actives 0.76% (n = 410,000); HepG2 CAGA-GFP viability, ATP luminescence, 18 h; Potency, µM (series often up to 46.1 µM), inactives show at the highest dose activity change, negative = cytotoxicity, most hits filed as cytotoxic
#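 CellTiter-Glo luminescence gave cytotoxicity after 18 hours at 37 degrees C. The cells were HepG2 CAGA-GFP in 1% FBS DMEM, stimulated with 500 pg/mL TGF-beta after compound addition. %Activity was normalised to no-cell wells (complete cell-killing) and DMSO (no toxicity), and curves were fitted and classified.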
# TGFb inhibitor: blocks TGF-b signaling; HepG2 CAGA-GFP TGF-b/SMAD3 reporter, GFP fluorescence, 18 h; TGF-beta stimulated, 500 pg/mL final; Potency, µM (series often up to 46.1 µM), without a hit: top-dose activity, negative = inhibition, actives largely listed as inhibitors; actives 1.2% (n = 410,000); AID 588855; also: % is scaled to controls: 0 for no effect and ±100 for the full control effect; nearly all actives have a fitted effect of over 65% in size
#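 Inhibition was scored as loss of TGF-beta-induced (500 pg/mL final, 18 hours, 37 degrees C) GFP in HEPG2 cells carrying a CAGA-GFP reporter, in DMEM with 1% FBS. Well GFP was summed per cell; Activity was normalised to unstimulated and stimulated DMSO wells, then concentration-response fitting.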
# ATXN2 expr inh: reduces ATXN2 reporter expression in HEK-293 cells; AID 1745845; HEK-293 ATXN2-luciferase reporter, luminescence, 24 h; Potency, µM (series often up to 57 µM), inactives show at the highest dose activity change, negative = inhibition, hits mostly inhibitors; actives 0.72% (n = 360,000); also: % is scaled to controls: 0 for no effect and ±100 for the full control effect; nearly all actives have a fitted effect of over 55% in size
#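 qHTS (up to 57 uM final) was run with 24 h compound exposure of reporter cells at 37 °C. Each well was multiplexed: SteadyGlo luminescence measured ATXN2-luciferase expression after a fluorogenic Gly-Phe-AFC viability readout (25 uM final).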
# HT1080-NT tox: kills 2HG-producing HT-1080-NT fibrosarcoma cells; HT-1080-NT fibrosarcoma viability, CellTiter-Glo ATP luminescence, 48 h; Potency, µM (doses to about 46.1 µM), inactives show at the highest dose activity, negative = less viability, hits mostly cytotoxic; actives 1.6% (n = 360,000);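 also: NT is the 2HG producing partner of a matched IDH1 knockdown line; 0% = DMSO-treated cells and -100% = media-only wells without cells; nearly all actives have a fitted effect of over 55% in size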
#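 Compounds were tested in concentration-response format on HT-1080-NT cells for 48 hours at 37 degrees C. Cell viability came from CellTiter-Glo luminescence; curves were classified by r2, response magnitude and activity.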
# An asterisk follows results filed as active; i = inactive; ? = inconclusive; . = no result given; ! = not confirmed by another sample; [ ] = another dose, or the depositor's remark. Sampled rows, rich in hits. Any-hit rate of the full collection: about 3.8%. Calls follow the shape of the dose curve; as a rule, active = well fitted curve in the direction sought with a large enough effect; inconclusive = small, poorly fitted or top-dose-only effect, or another doubt; inactive = no such curve, though single readings can be large; an effect the other way counts as inactive or inconclusive. Potency is read from the fitted curve at half-maximal effect.
SMILES,ATXN viability,HT1080 IDH1KD tx,HepG2 tox,TGFb inhibitor,ATXN2 expr inh,HT1080-NT tox
OC(CNCc1ccc(-c2ccccc2)cc1)c1ccccc1 (stereo not drawn),i,29.1µM*,22.4µM*,?,-38.8%,20.6µM*
COc1cc(OC)c2nc(-c3cc4c(c(OC)c3)OCCN(C(=O)CC3NC(=O)c5ccccc53)C4)cc(C)c2c1 (stereo not drawn),i,.,.,.,.,.
COc1ccc(Oc2c(Cl)cnn(-c3ccc(C)cc3)c2=O)cc1,i,-3.6%[9.24 µM],-38.8%,?,?,?
Cc1cccc(N2C(=O)CC(Sc3nc(C)c4c(n3)CCCC4)C2=O)c1 (stereo not drawn),i,10µM*,0.6%,1.1%,-2.8%,7.08µM*
C=CCc1cccc(/C=N/NC(=O)CNc2ccccc2OC)c1O,i,18.4µM*,-24.1%,12.6µM*,?,?
CN(C)c1ccc(/C=C/c2cnnc3ccccc23)cc1,.,.,-6.9%,29.2%,.,.
Cc1ccc(/C=C/C(=O)N2CCN(S(=O)(=O)c3c(C)c(C)cc(C)c3C)CC2)o1,i,?,-44.2%,?,2.9%,-20.2%
CCc1cccc(NC(=O)c2nc(-c3ccncc3)no2)c1,.,.,-10.3%,-1.6%,.,.
CCOC(=O)C1CCCN(C(=O)c2ccc3c(c2)sc2nc(-c4cccc(OC)c4)cn23)C1 (stereo not drawn),.,.,-13.1%,?,.,.
CCCCNC(=O)[C@@H]1CC=C[C@@H]2CCN(CCCC)C(=O)[C@@H]21,.,.,17.2%,4.3%,.,.
CCOC(=O)C1CCCN(C(=O)c2ccc3c(c2)C(C)(C)CCC3(C)C)CC1 (stereo not drawn),i,?,-39.2%,14.1µM*,0.0%,?
Cc1nc2ccc(C(=O)OC(C)C(=O)c3c(C)[nH]c4ccccc34)cc2nc1C (stereo not drawn),.,.,-22.1%,5.6%,.,.
Cc1ccc2[nH]c(=O)c3cc(C(=O)NCCCN4CCC(C)CC4)sc3c2c1,20µM*,.,-56.7%,-1.2%,28.2µM*,.
CCOC(=O)C1CCCN(C(=O)c2cnn(-c3ncc4c(n3)-c3ccccc3CCC4)c2C2CC2)C1 (stereo not drawn),i,.,.,.,.,.
Cn1nnnc1Sc1ncnc2scc(-c3ccc(Cl)cc3)c12,11.2µM*,.,-100.9%,?,14.1µM*,.
CC(C)Nc1nc(NCCOc2ccccc2)c2sccc2n1,i,23.1µM*,-26.4%,?,?,25.9µM*
C/C=C(\C)C(=O)NCCN1C2=NC[C@H](Cc3ccccc3)N2C[C@H]1Cc1ccc(O)cc1,i,5.5%,-3.7%,-12.9%,-3.4%,8.8%
O=C(CCc1cccnc1)NCC1Cc2cccc(-c3ncccn3)c2O1 (stereo not drawn),i,.,.,.,.,.
COc1ccc(N2CCN(c3nc4ccc(C)cc4n4nnnc34)CC2)cc1,.,.,0.4%,0.3%,.,.
CCCn1ccc2c(OCC(=O)Nc3ccc(F)cc3F)cccc2c1=O,?,.,-15.9%,-12.8%,-11.1%,.
COc1cc(CNCCNC(=O)c2nonc2N)ccc1OCc1ccc(Cl)cc1,i,16.4µM*,-78.2%,?,-16.6%,?
Cc1nc2nc(-c3ccc(F)cc3)cn2nc1C,.,-2.8%,-19.0%,0.3%,.,1.5%
O=C(NCC(c1ccc2c(c1)OCO2)N1CCN(c2ccccc2F)CC1)c1ccccc1F (stereo not drawn),?,.,-3.7%,10µM*,-15.1%,.
COc1ccc(C(=O)c2ccc(Br)cc2)c(OC)c1OC,i,-16.6%,-3.4%,-10.4%,16.8%,0.6%
O=C(COc1ccccc1C(=O)Nc1ccccc1)Nc1ccccc1-c1ccccc1,.,.,-5.6%,?,.,.
SMILES,ATXN viability,HT1080 IDH1KD tx,HepG2 tox,TGFb inhibitor,ATXN2 expr inh,HT1080-NT tox
CC(=O)N(Cc1c(C)nn(-c2ccccc2)c1Cl)c1ccc(Cl)cc1,i,-9.9%,-45.3%,2.3%,-13.0%,-1.4%
Cc1ccc(OCCCCNC2CCCC(C)C2C)c(C)c1 (stereo not drawn),?,?,-94.4%,?,?,20.6µM*
CC(C)(C)n1ncc2c(=O)n(Cc3c(Cl)ccc(Cl)c3Cl)cnc21,.,.,-2.3%,-2.3%,.,.
CCOC(=O)C1=C(CNCc2ccc(C)cc2)NC(=O)NC1c1ccc(OC)cc1 (stereo not drawn),?,9.2µM*,-5.8%,-8.3%,-26.3%,?
O=C(/C=C/c1cc(Br)ccc1O)c1ccco1,.,9.2µM*,11.2µM*,?,?,9.2µM*
O=C(Nc1ccc2c(c1)OCO2)c1cc(-c2ccc(O)cc2)on1,i,2.06µM*,-21.1%,0.6%,10.7%,2.06µM*
O=C(CCl)N1N=C(c2ccco2)CC1c1ccco1 (stereo not drawn),i,?,-84.6%,11.2µM*,-15.5%,25.9µM*
COc1ccc(-c2cn[nH]c2-c2ccc(OCc3ccc(F)cc3)cc2O)cc1OC,?,18.4µM*,-30.4%,14.1µM*,?,-27.9%
O=S(=O)(NCC(Nc1ccc(Cl)cc1)c1ccccc1)c1ccccc1 (stereo not drawn),.,?,15.8µM*!,?,?,?
CCc1nc2ccc(C(=O)NCc3ccc4c(c3)OCO4)cn2c1N(CCC(C)C)CCN(C)C,?,?,-35.8%,?,?,20.6µM*
C#C[C@]1(O)CC[C@@H]2[C@@H]3CCc4cc(O)ccc4[C@H]3CC[C@@]21C,.,.,.,.,-16.3%,.
CCOC(=O)c1c(NC(C)=O)sc2c(OCC(O)CNC(C)(C)C)c(Br)ccc12 (stereo not drawn),.,-28.2%,11.2µM*,?,.,?
COC(=O)C1=C[C@@H](C(=O)OC)[C@@H]2C3=C(C(=O)[C@@]2(C)NC(=O)c2ccccc2)[C@H](C)[C@@H]2C(=O)N(c4ccccc4)C(=O)[C@@H]2[C@@H]3C1,.,.,-8.9%,?,.,.
O=S(=O)(c1ccc(Cl)cc1)c1nc(-c2cccs2)oc1SCc1ccc(F)cc1,i,.,-0.5%,6.5%,10.2%,.
O=C(NC(=S)NCCN1CCOCC1)c1cccc(Cl)c1,i,?,2.4%,-20.3%,17.1%,25.1µM*
Oc1cc(OCc2ccccc2)ccc1-c1[nH]ncc1-c1ccccc1,?,23.1µM*,20µM*,?,?,16.4µM*
